Results: publication PMC4336329 (PLoS ONE, 2015)
Hit rate of the full screen: of about 310,000 compounds, about 14,000 (4.5%) showed an effect of 50% or more. Effects have a minus sign here. Only a selection was taken, and strong results are over-represented in it overall.

Each compound was assayed against human ether-à-go-go-related gene (hERG) potassium channel (human, UniProt Q12809) (assay: primary screen, population patch clamp on CHO cells stably expressing hERG; higher = less effect of the substance).
Sequence of human ether-à-go-go-related gene (hERG) potassium channel (Q12809 whole entry, looked up): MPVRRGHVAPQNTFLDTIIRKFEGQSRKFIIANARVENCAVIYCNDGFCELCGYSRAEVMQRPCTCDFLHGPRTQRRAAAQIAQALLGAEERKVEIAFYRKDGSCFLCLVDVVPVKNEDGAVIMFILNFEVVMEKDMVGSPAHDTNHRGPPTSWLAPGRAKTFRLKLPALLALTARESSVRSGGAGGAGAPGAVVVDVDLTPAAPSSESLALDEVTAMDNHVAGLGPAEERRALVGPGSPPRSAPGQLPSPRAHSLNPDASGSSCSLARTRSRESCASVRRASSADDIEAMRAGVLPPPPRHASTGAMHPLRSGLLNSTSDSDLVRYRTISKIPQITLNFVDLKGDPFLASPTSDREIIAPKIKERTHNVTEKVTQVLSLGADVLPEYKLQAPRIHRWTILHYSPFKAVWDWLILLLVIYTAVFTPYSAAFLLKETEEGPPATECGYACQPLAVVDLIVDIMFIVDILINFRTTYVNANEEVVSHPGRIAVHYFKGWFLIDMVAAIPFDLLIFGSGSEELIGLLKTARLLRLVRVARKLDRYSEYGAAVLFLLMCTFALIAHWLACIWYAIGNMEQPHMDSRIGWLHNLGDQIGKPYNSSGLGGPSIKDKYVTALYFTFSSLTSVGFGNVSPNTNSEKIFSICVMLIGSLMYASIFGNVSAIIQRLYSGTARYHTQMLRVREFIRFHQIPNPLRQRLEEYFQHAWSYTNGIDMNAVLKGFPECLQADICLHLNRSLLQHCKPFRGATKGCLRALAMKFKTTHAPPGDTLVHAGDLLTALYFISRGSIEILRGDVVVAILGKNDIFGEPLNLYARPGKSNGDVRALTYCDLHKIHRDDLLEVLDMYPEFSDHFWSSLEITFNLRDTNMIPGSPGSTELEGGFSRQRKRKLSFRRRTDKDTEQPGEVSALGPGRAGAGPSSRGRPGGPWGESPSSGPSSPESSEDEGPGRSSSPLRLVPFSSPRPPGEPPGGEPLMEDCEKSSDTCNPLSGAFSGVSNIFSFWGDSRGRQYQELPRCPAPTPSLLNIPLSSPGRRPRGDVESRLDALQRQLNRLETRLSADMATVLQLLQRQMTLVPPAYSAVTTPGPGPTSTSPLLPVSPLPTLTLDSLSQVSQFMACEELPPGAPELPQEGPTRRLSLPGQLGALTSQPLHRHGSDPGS
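Note: peak tail current of the secondary pulse compared with the same well before compound.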

SMILES | hERG current change (%, negative = inhibition) at 10uM
Cc1cc(C)n2cc(CSc3nnnn3-c3ccccc3)nc2n1 | -56.3%
CN1C2CCC1CC(OC(=O)c1c[nH]c3ccccc13)C2 (stereo not drawn) | -59.1%
CCOc1ccccc1NC(=O)C(NCC1(N2CCCCC2)CCCCC1)c1ccccc1.O=C(O)C(=O)O (stereo not drawn) | -70.9%
Cc1ccc(NC(=O)CCN2CCN(C/C=C/c3ccccc3)CC2)cc1.Cl | -90.9%
CSCCC(NS(=O)(=O)c1ccc(C)cc1)C(=O)N1CCCC1 (stereo not drawn) | 2%
O=C(c1ccco1)N1CCN(C(=O)C2CC(=O)N(c3ccccc3)C2)CC1 (stereo not drawn) | -41.3%
COc1cc(/C=C(\C#N)c2ccccn2)ccc1OCC(=O)Nc1cccc(C(F)(F)F)c1.Cl | 0.582%
CCN(CC(=O)Nc1ccc(OC)cc1)C(=O)c1cc2c(s1)CCCCC2 | 16.3%
CCN(Cc1ccccc1)C1CCN(Cc2ccc(SC)cc2)CC1.O=C(O)C(=O)O | -69.3%
Cc1cccn2c(=O)nc(SCC(=O)N3CCCCC3)nc12 | -18.6%
CC(=O)Nc1ccc(Nc2nnc(-c3ccc(O)cc3)c3ccccc23)cc1 | 10.2%
Cn1c(=O)c2c(SCC(N)=O)nc(CC(C)(C)C)nc2n(C)c1=O | -10.5%
O=C(Nc1ccc(Br)c(C(F)(F)F)c1)c1ccccc1 | 27.3%
COCCCNCC(=O)Nc1ccc(OC(F)(F)F)cc1.Cl | -30%
Cl.Clc1ccc(Cn2c(CN3CCCC3)nc3ccccc32)cc1 | -74.4%
COc1ccc(S(=O)(=O)N(CC(=O)O)c2ccc(C)cc2)cc1 | 4%
COc1cccc(CC2(CO)CCCN(Cc3cn[nH]c3C3CCCCC3)C2)c1 (stereo not drawn) | -45.1%
Cc1cc(SCC(=O)N2CCN(C(=O)c3ccco3)CC2)c(C)cc1Br | -62.3%
COCCNC(=S)N/N=C1\CC(C)CC(C)(C)C1 (stereo not drawn) | 6.32%
O=C(c1ccccc1)N1CCN(c2ccc([N+](=O)[O-])c(NCC3CCCO3)c2)CC1 (stereo not drawn) | -76.9%
CCCCCCSc1cc(-c2nc3cnccn3c2NCc2ccccc2)ccc1OC.O=C(O)C(F)(F)F | 0.374%
O=c1[nH]ncn1-c1cccc(C(F)(F)F)c1 | 10.8%
COc1ccc2[nH]c3c(NCCN4CCCCC4)ncnc3c2c1 | -55.9%

SMILES | hERG current change (%, negative = inhibition) at 10uM
CC(C)C(=O)Nc1ccc(NC(=O)CCc2ccccc2)cn1 | 18.4%
CCOc1ccc(Cl)cc1S(=O)(=O)N1CCCC1 | -6.06%
COc1ccc(S(=O)(=O)Nc2ccc3oc(C)c(C(=O)O)c3c2)cc1 | 21.3%
COc1ccc2sc(N(CCN(C)C)C(=O)c3cc(Cl)sc3Cl)nc2c1.Cl | -0.167%
O=[N+]([O-])c1cc(CN2CCN(c3ccccc3)CC2)c(O)c2ncccc12 | -7.8%
CC(C)(C)CN1CCN(Cc2cccnc2)CC1CCO (stereo not drawn) | 13.6%
CC(=O)COC(=O)C1=NN(c2ccccc2)C(=O)CC1 | 23.7%
CC(C)N(Cc1ccco1)/N=C/c1c(O)n(Cc2ccccc2)c(=O)[nH]c1=O | 8.85%
O=C(O)c1cc(NC(=O)c2cccc(F)c2)cc(NC(=O)c2cccc(F)c2)c1 | 15.4%
CC(C)=CCN1CCN(Cc2nc(-c3ccc(F)cc3)cs2)CC1CCO (stereo not drawn) | -69%
CCCNC(=O)c1onc(CSc2cccc(OC)c2)c1C(=O)NCCC | -7.12%
CC(C)(C)NC(=O)c1ccc(NC(=O)c2ccccc2-c2ccccc2C(=O)O)cc1 | 25.2%
Nc1nnc(/C=C/c2ccccc2Cl)s1 | 12.1%
COCCNC(=O)C(c1ccc(F)cc1)N(C(=O)CCC(=O)Nc1ccccn1)c1cccc(C)c1 (stereo not drawn) | 16.2%
O=P(O)(OCc1ccccc1)OCc1ccccc1 | 12.1%
O=C1c2cccc3c(N4CCCCC4)ccc(c23)C(=O)N1c1cccc(O)c1 | 32.6%
Cc1onc(-c2ccccc2)c1C(=O)OCC(=O)NC(=O)c1ccccc1 | -31.1%
Cc1ccc(CNC(=O)Nc2ccccc2)n1C | 12.3%
O=c1c2ccccc2nc(Cc2ccccc2)n1-c1ccc(O)cc1 | -23.9%
CCC1CCCCN1C(=O)c1cc2c(=O)n3cccc(C)c3nc2s1 (stereo not drawn) | 4.01%
CCOc1cc(C(=S)N2CCCC2)ccc1OC(=O)Cc1ccc(F)cc1 | 7.36%
CCNC(=O)/C(C#N)=C/c1c(N2CCN(c3ccccc3)CC2)nc2ccccn2c1=O | -66.3%
